Experimental data: PMC7862700, “An all-to-all approach to the identification of sequence-specific readers for epigenetic DNA modifications on cytosine”

Experiments:
Assay in all cases: DAPPL (digital affinity profiling via proximity ligation, sequencing); 10 mM Tris-HCl pH 7.5, 50 mM NaCl, 1 mM DTT, 4% glycerol, room temperature, 30 min; GST-TFs on glutathione beads, 16-mer random dsDNA library, 0.1% formaldehyde crosslink after washing; high values mean tight binding
Settings in all cases: protein: recombinant; tags: N-terminal GST; dsDNA, one strand shown
[1] = target: T1, ELK1 (Homo sapiens, UniProt P19419 1-428)
T1 sequence: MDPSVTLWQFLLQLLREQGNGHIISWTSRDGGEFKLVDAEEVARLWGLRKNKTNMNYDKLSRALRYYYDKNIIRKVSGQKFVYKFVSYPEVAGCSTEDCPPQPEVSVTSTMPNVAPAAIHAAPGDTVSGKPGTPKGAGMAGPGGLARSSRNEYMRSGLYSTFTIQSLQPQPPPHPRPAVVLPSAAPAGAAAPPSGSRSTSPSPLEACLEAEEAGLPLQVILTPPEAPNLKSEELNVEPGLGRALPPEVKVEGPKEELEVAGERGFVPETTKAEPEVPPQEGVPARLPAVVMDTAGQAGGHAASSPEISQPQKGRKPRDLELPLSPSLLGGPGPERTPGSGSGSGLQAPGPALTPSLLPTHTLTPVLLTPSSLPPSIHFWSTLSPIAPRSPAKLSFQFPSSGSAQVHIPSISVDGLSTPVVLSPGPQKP
Summary of the method: (§1)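 Yeast served to express human transcription factors as GST fusions, which were then captured on glutathione beads and labelled with DNA barcodes. Pooled with a tag-only sample, they were incubated with 200 nmole of a 16-mer random double-stranded DNA library for 30 min at room temperature in Tris/NaCl/DTT/glycerol buffer, washed, crosslinked with 0.1% formaldehyde, ligated by proximity, amplified by PCR and sequenced. Dividing each hexamer's read frequency for a factor by its frequency for the tag-only sample gives the binding signal.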

[2] = target: T2, GABPA (Homo sapiens, UniProt Q06546 1-454)
T2 sequence: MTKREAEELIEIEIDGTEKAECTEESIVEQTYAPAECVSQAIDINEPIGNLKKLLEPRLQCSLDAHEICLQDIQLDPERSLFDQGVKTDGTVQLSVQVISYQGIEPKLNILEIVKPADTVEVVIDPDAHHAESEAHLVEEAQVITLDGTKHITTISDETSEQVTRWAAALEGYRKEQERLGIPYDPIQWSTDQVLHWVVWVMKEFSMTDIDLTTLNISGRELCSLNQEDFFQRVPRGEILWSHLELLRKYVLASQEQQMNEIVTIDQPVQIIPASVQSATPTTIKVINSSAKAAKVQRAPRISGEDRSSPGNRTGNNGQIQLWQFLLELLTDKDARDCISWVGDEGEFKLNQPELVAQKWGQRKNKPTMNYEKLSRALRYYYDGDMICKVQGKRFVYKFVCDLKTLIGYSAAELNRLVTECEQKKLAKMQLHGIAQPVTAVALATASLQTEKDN
Summary of the method: as §1

[3] = target: T3, ERG (Homo sapiens, UniProt P11308 1-479)
T3 sequence: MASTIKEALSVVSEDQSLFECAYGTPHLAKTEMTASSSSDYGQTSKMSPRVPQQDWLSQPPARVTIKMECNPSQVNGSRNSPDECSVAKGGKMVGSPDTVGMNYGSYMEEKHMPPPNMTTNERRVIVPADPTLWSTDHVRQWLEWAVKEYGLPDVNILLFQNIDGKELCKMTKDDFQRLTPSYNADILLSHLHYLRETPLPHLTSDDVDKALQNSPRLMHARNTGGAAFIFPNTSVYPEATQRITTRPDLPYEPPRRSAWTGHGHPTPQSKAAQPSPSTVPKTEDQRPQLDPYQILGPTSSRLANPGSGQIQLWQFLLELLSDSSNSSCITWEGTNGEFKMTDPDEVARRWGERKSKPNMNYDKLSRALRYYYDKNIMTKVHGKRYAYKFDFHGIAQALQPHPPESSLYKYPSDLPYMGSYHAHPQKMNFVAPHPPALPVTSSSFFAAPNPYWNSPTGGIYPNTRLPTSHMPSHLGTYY
Summary of the method: as §1

[4] = target: ELF1 (Homo sapiens, UniProt P32519 1-619)
Sequence of ELF1 (P32519 whole entry): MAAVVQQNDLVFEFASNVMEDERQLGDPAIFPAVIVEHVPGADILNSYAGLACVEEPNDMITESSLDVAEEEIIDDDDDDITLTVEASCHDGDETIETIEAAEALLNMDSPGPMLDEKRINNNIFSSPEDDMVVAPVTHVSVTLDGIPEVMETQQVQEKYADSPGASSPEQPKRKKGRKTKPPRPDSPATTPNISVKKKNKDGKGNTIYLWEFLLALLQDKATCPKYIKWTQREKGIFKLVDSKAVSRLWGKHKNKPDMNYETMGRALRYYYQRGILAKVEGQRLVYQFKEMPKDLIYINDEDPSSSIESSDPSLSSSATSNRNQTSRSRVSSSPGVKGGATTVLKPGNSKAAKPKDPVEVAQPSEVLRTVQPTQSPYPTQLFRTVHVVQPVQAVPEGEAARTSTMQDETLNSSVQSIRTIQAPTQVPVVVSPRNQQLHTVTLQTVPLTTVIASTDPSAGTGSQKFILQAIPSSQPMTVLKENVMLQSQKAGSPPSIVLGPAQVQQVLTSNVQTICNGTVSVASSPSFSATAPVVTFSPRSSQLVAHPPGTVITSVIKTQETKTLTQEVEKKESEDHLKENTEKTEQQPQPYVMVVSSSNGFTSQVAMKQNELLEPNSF
Summary of the method: as §1

[5] = target: T4, EHF (Homo sapiens, UniProt Q9NZC4 1-300)
T4 sequence: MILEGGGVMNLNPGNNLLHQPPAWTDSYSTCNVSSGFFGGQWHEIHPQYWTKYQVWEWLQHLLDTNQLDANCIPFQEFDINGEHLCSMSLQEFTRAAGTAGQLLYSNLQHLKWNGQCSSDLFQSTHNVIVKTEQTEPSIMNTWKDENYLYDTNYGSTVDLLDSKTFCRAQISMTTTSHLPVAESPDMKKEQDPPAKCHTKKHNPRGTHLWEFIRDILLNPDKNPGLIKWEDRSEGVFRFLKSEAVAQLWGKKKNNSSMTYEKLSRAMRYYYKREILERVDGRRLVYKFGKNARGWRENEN
Summary of the method: as §1

[6] = target: SPIB (Homo sapiens, UniProt Q01892 1-262)
Sequence of SPIB (Q01892 whole entry): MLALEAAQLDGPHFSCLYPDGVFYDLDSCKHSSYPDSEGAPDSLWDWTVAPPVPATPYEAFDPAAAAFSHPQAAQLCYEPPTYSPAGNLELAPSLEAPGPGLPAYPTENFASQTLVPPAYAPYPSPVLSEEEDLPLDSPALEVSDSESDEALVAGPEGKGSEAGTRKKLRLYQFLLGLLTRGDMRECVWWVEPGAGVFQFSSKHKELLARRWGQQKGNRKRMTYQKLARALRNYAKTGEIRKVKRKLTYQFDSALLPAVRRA
Summary of the method: as §1

[7] = target: T5, FEV (Homo sapiens, UniProt Q99581 1-238)
T5 sequence: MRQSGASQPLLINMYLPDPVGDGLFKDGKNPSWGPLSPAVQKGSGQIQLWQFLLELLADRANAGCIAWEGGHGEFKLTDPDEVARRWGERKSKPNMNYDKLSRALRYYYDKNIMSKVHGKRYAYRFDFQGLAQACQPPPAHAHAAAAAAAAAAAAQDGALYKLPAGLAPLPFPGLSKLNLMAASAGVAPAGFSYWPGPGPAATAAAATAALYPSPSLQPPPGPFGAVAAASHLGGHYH
Summary of the method: as §1

[8] = target: ETV5 (Homo sapiens, UniProt P41161 1-510)
Sequence of ETV5 (P41161 whole entry): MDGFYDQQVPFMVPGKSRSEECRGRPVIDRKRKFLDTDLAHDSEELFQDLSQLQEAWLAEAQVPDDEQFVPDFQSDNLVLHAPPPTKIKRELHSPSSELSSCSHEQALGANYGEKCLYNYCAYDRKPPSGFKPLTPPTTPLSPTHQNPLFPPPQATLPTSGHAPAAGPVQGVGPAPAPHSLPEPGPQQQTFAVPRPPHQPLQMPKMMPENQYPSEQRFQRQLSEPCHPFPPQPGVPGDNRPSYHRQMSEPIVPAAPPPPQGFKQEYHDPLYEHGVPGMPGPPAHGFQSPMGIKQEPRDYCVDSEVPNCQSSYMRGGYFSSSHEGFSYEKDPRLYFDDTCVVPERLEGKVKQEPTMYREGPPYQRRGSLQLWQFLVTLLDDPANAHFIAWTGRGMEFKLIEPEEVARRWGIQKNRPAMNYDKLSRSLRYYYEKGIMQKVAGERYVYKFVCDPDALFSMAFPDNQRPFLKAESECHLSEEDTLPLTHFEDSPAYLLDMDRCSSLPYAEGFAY
Summary of the method: as §1

[9] = target: ELF4 (Homo sapiens, UniProt Q99607 1-663)
Sequence of ELF4 (Q99607 whole entry): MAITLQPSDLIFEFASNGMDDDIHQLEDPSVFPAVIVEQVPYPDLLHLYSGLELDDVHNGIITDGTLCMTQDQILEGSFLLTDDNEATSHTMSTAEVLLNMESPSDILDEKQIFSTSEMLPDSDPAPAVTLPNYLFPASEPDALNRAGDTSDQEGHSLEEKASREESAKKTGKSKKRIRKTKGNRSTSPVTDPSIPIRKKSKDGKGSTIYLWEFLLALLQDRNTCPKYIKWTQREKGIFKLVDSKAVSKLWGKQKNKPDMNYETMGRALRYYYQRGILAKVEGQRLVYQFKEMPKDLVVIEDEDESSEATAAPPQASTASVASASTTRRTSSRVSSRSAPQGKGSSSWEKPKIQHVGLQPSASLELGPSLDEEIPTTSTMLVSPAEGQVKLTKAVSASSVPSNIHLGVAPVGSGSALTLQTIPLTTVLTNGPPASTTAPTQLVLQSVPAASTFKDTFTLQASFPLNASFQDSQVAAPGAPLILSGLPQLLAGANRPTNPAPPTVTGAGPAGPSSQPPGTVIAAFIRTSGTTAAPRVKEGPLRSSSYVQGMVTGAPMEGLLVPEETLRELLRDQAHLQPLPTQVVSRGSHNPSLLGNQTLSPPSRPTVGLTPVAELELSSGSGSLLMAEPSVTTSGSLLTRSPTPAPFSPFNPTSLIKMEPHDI
Summary of the method: as §1

[10] = target: T6, ELK4 (Homo sapiens, UniProt P28324-2 1-405)
T6 sequence: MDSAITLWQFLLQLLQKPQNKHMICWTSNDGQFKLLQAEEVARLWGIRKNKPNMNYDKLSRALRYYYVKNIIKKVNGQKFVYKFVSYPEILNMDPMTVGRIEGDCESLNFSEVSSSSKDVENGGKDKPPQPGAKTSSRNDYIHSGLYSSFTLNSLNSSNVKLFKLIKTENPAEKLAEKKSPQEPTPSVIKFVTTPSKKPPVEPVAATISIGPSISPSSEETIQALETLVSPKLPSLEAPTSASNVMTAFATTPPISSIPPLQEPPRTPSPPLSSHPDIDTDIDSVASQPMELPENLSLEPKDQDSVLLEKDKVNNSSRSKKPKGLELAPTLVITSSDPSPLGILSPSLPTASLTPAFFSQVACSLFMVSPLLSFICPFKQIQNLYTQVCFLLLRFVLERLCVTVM
Summary of the method: as §1

TGTAAC
binding signal [1]: 1.21 fold enrichment (6-mer frequency, TF over GST control)
binding signal [2]: 1.09 fold enrichment (6-mer frequency, TF over GST control)
binding signal [3]: 1.18 fold enrichment (6-mer frequency, TF over GST control)
binding signal [4]: 1.28 fold enrichment (6-mer frequency, TF over GST control)
binding signal [5]: 1.36 fold enrichment (6-mer frequency, TF over GST control)
binding signal [6]: 1.16 fold enrichment (6-mer frequency, TF over GST control)
binding signal [7]: 1.23 fold enrichment (6-mer frequency, TF over GST control)
binding signal [8]: 1.24 fold enrichment (6-mer frequency, TF over GST control)
binding signal [9]: 1.2 fold enrichment (6-mer frequency, TF over GST control)
binding signal [10]: 1.37 fold enrichment (6-mer frequency, TF over GST control)
